Test results taken from PubChem BioAssay (NCATS).
Inconclusive results are not listed. Active and inactive are the calls of the source. Calls follow the shape of the dose curve; as a rule, active = well fitted cell-killing curve with a large enough effect; inconclusive = small, poorly fitted or top-dose-only effect, or effect the other way; inactive = no such curve, though single readings can be large or run the other way.

test: Viability qHTS for spleen associated tyrosine kinase inhibitor (SYKi) naive MV4-11 cells (AID 1963823); settings: MV4-11 AML viability, CellTiter-Glo luminescence, 72 h; series mostly up to 45 µM; also: nearly all actives have a fitted effect of over 40% in size
Summary of the method: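 Seeding of 500 SYKi-naive MV4-11 cells per well onto pre-dispensed compounds preceded a 72 hr incubation at 37 C. Luminescent CellTiter-Glo signal, read after 10 min at room temperature, reflected viable cells.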
Potency is read from the fitted curve at half-maximal effect.

SMILES | Potency
CO[C@]12CC[C@@]3(C[C@@H]1[C@](C)(O)C(C)(C)C)[C@@H]1Cc4ccc(O)c5c4[C@@]3(CCN1CC1CC1)[C@H]2O5 | 21.5 µM (active)
COc1cc(C[C@@H](C)N)c(OC)cc1Br | inactive
CN1C(=O)[C@@H](NC(=O)[C@H](CCC(F)(F)F)[C@H](CCC(F)(F)F)C(N)=O)N=C(c2ccccc2)c2ccccc21 | inactive
CC1(C)CC[C@]2(NC(=O)C(C)(F)F)CC[C@]3(C)[C@H](C(=O)C=C4[C@@]5(C)C=C(C#N)C(=O)C(C)(C)[C@@H]5CC[C@]43C)[C@@H]2C1 | 3.32 µM (active)
CN1C2CCC(C)(C)C1CC(OC(=O)C(O)(c1cccs1)c1cccs1)C2 (centres undefined) | inactive
CCN(CC)C(=O)N[C@@H]1C=C2c3cccc4[nH]cc(c34)C[C@@H]2N(C)C1 | inactive
COc1cccc2c1C(=O)c1c(O)c3c(c(O)c1C2=O)C[C@@](O)(C(=O)CO)CC3OC1CC(N2CCOC(OC)C2)C(O)C(C)O1 (some centres undefined) | 0.0027 µM (active)
CCc1ccc(C2CCNCC2)cc1 | inactive
Oc1c(Br)cc(Br)cc1Br | inactive
CN1CCC(O)(c2ccc(F)cc2)C(C(=O)c2ccc(F)cc2)C1 (centres undefined) | inactive
O=C1c2ccccc2C(=O)C1C(=O)C(c1ccccc1)c1ccccc1 | inactive
CCN(CC)C(=O)[C@@H]1C=C2c3cccc4[nH]cc(c34)C[C@H]2N(C)C1 | 28.4 µM (active)
CCOC(=O)c1ncn2c1CN(C)C(=O)c1c(I)cccc1-2 | inactive
CC(C(=O)c1ccccc1)N(C)C (centres undefined) | inactive
O=C(O)c1cc(Oc2ccc(C(F)(F)F)cc2Cl)ccc1[N+](=O)[O-] | inactive
CC(=O)[C@H]1CC[C@H]2[C@@H]3CC[C@H]4C[C@](C)(O)CC[C@]4(C)[C@H]3CC[C@]12C | inactive
CCCC(C)C1(CC)C(=O)N=C(S)NC1=O (centres undefined) | inactive
CNC(=O)Oc1cccc2ccccc12 | inactive
CN1CCC(N(Cc2ccccc2)c2ccccc2)CC1 | inactive

test: Viability qHTS for spleen associated tyrosine kinase inhibitor (SYKi) drug resistant MV4-11 cells (AID 1963824); settings: SYKi-resistant MV4-11 viability, CellTiter-Glo, 72 h; series mostly up to 45 µM; also: nearly all actives have a fitted effect of over 35% in size
Summary of the method: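 SYK-inhibitor-resistant MV4-11 AML cells were seeded at 500 per well onto compound and cultured 72 hours (37 °C, 5% CO2). CellTiter-Glo was then added, and after 10 min at room temperature, luminescence gave viability.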

SMILES | Potency
CCN1C[C@]2(OC(=O)c3ccccc3NC(C)=O)CC[C@H](OC)[C@@]34[C@@H]2C[C@@H]([C@@H]13)[C@@]1(O)C[C@H](OC)[C@H]2C[C@@H]4[C@]1(O)[C@H]2OC | 4.11 µM (active)
CC(=O)OC[C@]12C[C@H](OC(=O)CC(C)C)C(C)=C[C@H]1O[C@@H]1[C@H](O)[C@@H](O)[C@@]2(C)[C@]12CO2 | 0.0089 µM (active)
C[C@]12CC[C@@H](O[C@@H]3O[C@H](CO)[C@@H](O)[C@H](O)[C@H]3O)C[C@@]1(O)CCC1C2CC[C@]2(C)[C@@H](C3=CC(=O)OC3)CC[C@]12O (some centres undefined) | 0.0632 µM (active)
CN1CCc2cc3c(cc2[C@H]1[C@@H]1OC(=O)c2c1ccc1c2OCO1)OCO3 | 6.51 µM (active)
CN(C(=O)CN1C(=O)COc2cc(Cl)c(Cl)cc21)[C@@H](CN1CCCC1)c1ccc(-c2cccc(C(N)=O)c2)cc1 | 8.2 µM (active)
COC(=O)[C@]12CCC(C)(C)C[C@@H]1[C@@H]1C(=O)C=C3[C@]4(C)C=C(C#N)C(=O)C(C)(C)[C@@H]4CC[C@@]3(C)[C@]1(C)CC2 | 0.326 µM (active)
CCc1c(C(=O)C(N)=O)c2c(OCC(=O)OC)cccc2n1Cc1ccccc1 | 2.31 µM (active)
Nc1ccc(Sc2ccc(N)cc2)cc1 | 43.3 µM (active)
CC(=O)OC[C@]12C[C@H](OC(=O)CC(C)C)C(C)=C[C@H]1O[C@@H]1[C@H](O)[C@@H](OC(C)=O)[C@@]2(C)[C@@]12CO2 | 0.0089 µM (active)
C#CC1(O)CCC2C3CCC4=CC(=O)CCC4=C3C=CC21C (centres undefined) | 18.4 µM (active)
C[C@]12CC[C@H](O[C@@H]3O[C@H](CO)[C@@H](O)[C@H](O)[C@H]3O)CC1CC[C@@H]1C2CC[C@]2(C)[C@@H](C3=CC(=O)OC3)CC[C@]12O (some centres undefined) | 1.78 µM (active)
CCC1(CC)C(=O)NC(=O)NC1=O | inactive
CCCCCn1cc(C(=O)Cc2ccccc2OC)c2ccccc21 | 20.6 µM (active)
C[C@@H]1C[C@@H](O)[C@]2(O)O[C@@H]3C[C@@]4(C=O)C(CC[C@@H]5C4CC[C@]4(C)[C@@H](C6=CC(=O)OC6)CC[C@]54O)C[C@H]3O[C@@H]2O1 (some centres undefined) | 0.0317 µM (active)
CCC1(O)CCC2C3CCC4=CC(=O)CCC4C3CCC21CC (centres undefined) | 14.6 µM (active)
CC12CCC3C(C1)c1c(cc(O)c(C(=O)c4ccccc4)c1OC3(C)C)O2 (centres undefined) | 14.3 µM (active)
C/C=C1/CN2CC[C@]34C(=Nc5ccccc53)[C@@H]2C[C@@H]1[C@H]4C(=O)OC | 2.27 µM (active)
Cn1ncnc1COc1nn2c(-c3c(F)cccc3F)nnc2cc1C1CCC1 | inactive
CCCCn1cc(C(=O)c2cccc3ccccc23)c2ccccc21 | 18.4 µM (active)
C[C@H]1C(=O)O[C@H]2[C@H](O)[C@]34C5OC(=O)[C@]3(O[C@@H]3OC(=O)[C@H](O)C34[C@H](C(C)(C)C)[C@H]5O)C12O (some centres undefined) | inactive
